# Source: PubChem BioAssay (National Center for Advancing Translational Sciences (NCATS))
# JMJD2A Tudor inh – inhibitors of human JMJD2A Tudor domain; O75164; AID 504339; Potency, µM (titrated, usually from 114 µM), for inactives: at the highest dose activity change, negative = inhibition, actives largely listed as inhibitors; AlphaScreen JMJD2A-Tudor / H3K4me3 peptide binding; hit rate 4.4% among 390,000; further: on the % scale 0 is the no-effect control and ±100 the full control effect; nearly all actives have a fitted effect of over 50% in size
# PLK1 PBD inh – inhibitors of human PLK1 polo-box domain binding | P53350 | Potency, µM, inactives show max response, negative = inhibition, most hits filed as inhibitors | hit rate 2.8% among 360,000 | Plk1 PBD binding of FITC phosphopeptide, fluorescence polarization; further: series mostly up to about 57 µM; on the % scale 0 is the no-effect control and ±100 the full control effect; nearly all actives have a fitted effect of over 65% in size
# HP1b binding inh – blocks HP1-beta chromodomain binding to methylated histone tails. Potency, µM (doses to about 114 µM), inactives show at the highest dose activity change, negative = inhibition, most hits filed as inhibitors. P83916. hit rate 0.56% among 390,000. AlphaScreen HP1-beta / biotin-H3K9me3 peptide binding. AID 540317; further: nearly all actives have a fitted effect of over 70% in size
# Target sequence (P83916 whole entry, looked up): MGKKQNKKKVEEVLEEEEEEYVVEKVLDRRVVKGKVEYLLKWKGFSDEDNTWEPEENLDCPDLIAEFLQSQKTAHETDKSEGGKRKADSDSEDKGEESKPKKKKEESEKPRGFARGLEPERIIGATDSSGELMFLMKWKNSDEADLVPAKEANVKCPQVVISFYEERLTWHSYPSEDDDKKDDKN
#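 AlphaScreen: HP1-beta (50 nM) preformed 30 min with biotin-H3(1-18)K9me3 peptide (50 nM) in PBS pH 7.4, 0.01% Tween-20. Compound added for 30 min at RT, then streptavidin donor/nickel chelate acceptor beads (10 ug/mL) for 30 min.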
# G9a inh – G9a (human) methyltransferase inhibition. Q96KQ7. G9a H3K9 monomethylation, AlphaScreen, 2 h. Potency, µM (doses to about 102 µM), without a hit: top-dose activity, negative = inhibition, actives largely listed as inhibitors. hit rate 8.8% among 350,000; further: on the % scale 0 is the no-effect control and ±100 the full control effect; nearly all actives have a fitted effect of over 75% in size
# Target sequence (Q96KQ7 913-1193 limits assumed): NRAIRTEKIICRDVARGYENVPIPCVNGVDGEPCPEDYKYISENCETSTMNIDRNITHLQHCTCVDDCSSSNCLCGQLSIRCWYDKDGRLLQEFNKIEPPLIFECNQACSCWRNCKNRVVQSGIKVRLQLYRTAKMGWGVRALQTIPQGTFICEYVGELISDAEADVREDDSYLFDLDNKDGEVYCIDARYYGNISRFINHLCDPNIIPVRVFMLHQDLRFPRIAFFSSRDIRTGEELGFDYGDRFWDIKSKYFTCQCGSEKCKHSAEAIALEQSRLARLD
#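 Compounds were preincubated with 20 nM G9a for 15 min, after which biotinylated H3K9 peptide (500 nM) and SAM (20 uM) started a 2 h room-temperature reaction. Monomethylated product was quantified by antibody-based AlphaScreen chemiluminescence.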
# BAZ2B block – blocks human BAZ2B. Q9UIF8. AlphaScreen BAZ2B-H3K14Ac peptide displacement. Potency, µM (highest dose often 114 µM), for inactives: at the top dose activity change, negative = inhibition, usual class: inhibitors. hit rate 4.4% among 360,000. AID 504333; further: on the % scale 0 is the no-effect control and ±100 the full control effect; nearly all actives have a fitted effect of over 60% in size
#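 BAZ2B (50 nM) with biotin-H3(5-23)K14Ac peptide (50 nM) in PBS pH 7.4, 0.01% Tween-20, preformed 30 min, then compound 30 min at room temperature; top concentration 110uM. AlphaScreen streptavidin donor/nickel chelate acceptor beads (10 ug/mL final), 20 min dark, signal read.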
# Sfp PPTase inh – blocks B. subtilis Sfp PPTase activity | Biochemical Sfp PPTase activity, qHTS | Potency, µM, inactives show largest response in the series, negative = inhibition, hits mostly inhibitors | hit rate 3.5% among 310,000;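 further: the enzyme is Sfp with the accession as filed and its product quenches rhodamine fluorescence; 0% = enzyme reaction without inhibitor and -100% = no enzyme wells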
#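 Sfp 15 nM + cpd, 15 min RT; start w/ rhodamine-CoA 5 uM, BHQ-2-YbbR 12.5 uM (final); 50 mM Hepes pH 7.6, 10 mM MgCl2, 0.01% NP-40, 0.01% BSA; read 525/598 nm at 0 and 30 min.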
# Starred values were filed as active, the others as inactive; ? = inconclusive; / = no result shown; [ ] = dose if it differs, or a comment. Sampled rows, rich in hits. Any-hit rate of the full collection: about 12%. The call rests on the fitted dose curve; in most records, active means well fitted curve in the direction sought with a large enough effect; inconclusive means small, poorly fitted or top-dose-only effect, or another doubt; inactive means no such curve, though single readings can be large; an effect the other way counts as inactive or inconclusive. Potency means the concentration at half of the fitted maximal effect.
SMILES,JMJD2A Tudor inh,PLK1 PBD inh,HP1b binding inh,G9a inh,BAZ2B block,Sfp PPTase inh
O=C(NNc1ccccc1[N+](=O)[O-])Nc1ccc(Cl)c(Cl)c1,-15.3%,-0.2%,4.8%,7.08µM*,?,-20.1%
CC1CN(S(=O)(=O)c2cc(C(=O)NC(C)c3cccnc3)ccc2Cl)CC(C)O1 (centres undefined),-15.8%,-16.5%,19.3%,/,/,/
Cn1c(CCC(=O)Nc2ccc(S(C)(=O)=O)cc2)nc2cc(S(=O)(=O)N3CCOCC3)ccc21,-1.3%,-12.3%,21.8%,/,/,/
O=C(NC(=S)NNC(=O)c1ccccc1O)c1cccs1,44.7µM*,-19.3%,-26.8%,-15.9%,?,18.4%
CC(=O)c1c(C)[nH]c(C(=O)COC(=O)c2ccc(Cl)nc2)c1C,-13.7%,-2.0%,28.5%,-0.9%[12.7 µM],10.8%,/
COc1ccc2cc(C3(C)NC(=O)N(CC(=O)Nc4c(C)n(C)n(-c5ccccc5)c4=O)C3=O)ccc2c1 (centres undefined),-8.7%,-0.7%,23.0%,35.8%[59 µM],-26.2%,10.3%
CCOc1ccc(S(=O)(=O)NCc2ccccn2)cc1NC(=O)c1ccccc1,7.94µM*,4.7%,14.8%,-5.1%,-31.5%,/
Cc1ccc2nc(NC(=O)c3ccc(N4C(=O)CCC4=O)cc3)sc2c1,-25.2%,-22.7%,32.4%,11.2µM*,?,0.0%
CNC(=S)N/N=C/c1c2ccccc2c(Cl)c2ccccc12,-7.4%,?,14.0%,17.8µM*,-18.7%,-1.5%
CCCCCCC1=Cc2cc(OC)c(OC)cc2C(C2(C(=O)OCC)CCCC2=O)O1 (centres undefined),/,/,/,/,/,-10.9%
Cc1ccc(S(=O)(=O)NNC(=O)Nc2ccccc2F)c(C)c1,-11.5%,-6.3%,29.9%,50.1µM*,-18.1%,11.8%
COc1ccc(C(=O)C2C3C4COC(O4)C(=O)C3C3C=Cc4ccccc4N32)c(OC)c1 (centres undefined),/,/,/,/,/,79.4µM*
CCNc1nc(NCC)nc(N/N=C/c2cc(OC)c(OC)c(OC)c2)n1,-4.0%,5.3%,41.5%,10.5%,-16.6%,10.2%
CC(=O)N1CC(C)Oc2ccc(S(=O)(=O)NC(CC(=O)O)c3ccc(C)cc3C)cc21 (centres undefined),1.6%,2.2%,22.5%[57 µM],79.4µM*,-2.0%,18.3%
C#CCOCCOCCOCCNc1nc(N2CCN(C(=O)[C@H](CCC(=O)O)n3cc(C(N)CO)nn3)CC2)nc(N2CCN(C(=O)[C@H](Cc3cc4ccccc4[nH]3)n3cc(C(N)[C@H](C)CC)nn3)CC2)n1 (some centres undefined),44.7µM*,-4.1%,13.2%,-0.7%[12.7 µM],50.1µM*,?
O=C1c2ccccc2C(=O)N1CCN1CCc2ccccc21,?,-0.3%,6.8%,?,50.1µM*,9.3%
CCOn1c(=O)c(=O)n(OC)c2ccccc21,-1.7%,1.7%,19.9%,11.3%,-4.0%,18.8%
O=C(CCC(=O)Nc1ccccc1)NNS(=O)(=O)c1ccc(Cl)cc1,?,18.9µM*,28.0%,6.31µM*,-19.2%,56.2µM*
COc1ccc(N2CCN(c3ncnc4onc(-c5ccc(F)cc5)c34)CC2)cc1,?,/,-0.5%,17.8µM*,-32.7%[57.1 µM],/
Cc1ccccc1N1CCN(Cc2c[nH]c3ccccc23)CC1,5.01µM*,3.0%,?,31.6µM*,?,-18.1%
Cc1cccc(NC(=O)c2nc[nH]c2C(=O)NCCCCNC(=O)c2[nH]cnc2C(=O)Nc2cccc(C)c2)c1,-29.5%,-14.4%,30.5%,/,/,/
O=C(Nc1cccc(S(=O)(=O)N2CCCC2)c1)c1cccc(OC(F)F)c1,-10.0%,1.3%,30.7%,-35.7%,-9.1%,/
N#C/C(=C\c1ccc(Cl)cc1)c1nc2ccccc2[nH]1,-34.6%,/,28.6%,29.6%[59 µM],-7.5%,/
CCOc1cc2[nH]c(=O)n(Cc3ccc(C(=O)N4CCN(c5ccccc5)CC4)cc3)c(=O)c2cc1OCC,-29.7%,/,19.2%,1.0%[59 µM],-28.7%,/
Cc1cc(C)c(Cn2c(C(O)c3ccccc3)nc3ccccc32)c(C)c1 (centres undefined),?,/,54.5%,2.2%[59 µM],-4.2%,/
SMILES,JMJD2A Tudor inh,PLK1 PBD inh,HP1b binding inh,G9a inh,BAZ2B block,Sfp PPTase inh
CCC(CC)C(=O)Nc1cccc(/C(C)=N/NC(=O)c2ccccc2Cl)c1,-12.2%[11.4 µM],26.7µM*,-15.6%,-0.7%[12.7 µM],-1.6%,3.1%
Cc1ccc([C@H]2C(C(=O)O)=CC[C@@H](c3cccs3)N2S(=O)(=O)c2ccc(C)cc2)cc1,-16.4%,-20.5%,20.3%,/,/,/
O=C(COC(=O)C1C2CC3OC(=O)C1C3C2)Nc1ccccc1 (centres undefined),-4.1%,-18.0%,6.6%,50.1µM*,7.3%,11.2%
O=C(NCCc1ccccc1)c1ccc(CSc2nc3ccncc3n2Cc2ccccc2F)cc1,-16.4%,/,52.2%,?,-4.3%,/
CCn1cnc2c1c(=O)n(Cc1cccc(Br)c1)c(=O)n2Cc1ccccc1,70.8µM*,?,19.4%,-7.7%[59 µM],-0.5%,-5.6%
CCc1nnc(NC(=O)c2ccc(S(=O)(=O)N3CCCCC3)cc2)s1,-12.1%,-10.2%,-6.1%,-5.6%,-1.3%,9.8%
O=C(CSc1nc(=O)n(CCN2CCOCC2)c2c1CCC2)Nc1ccc(Cl)c(Cl)c1,-15.6%,/,25.9%,0.9%[59 µM],-2.8%,/
C/C(=N\NC(=O)c1ccncc1)c1ccc(N(C)C)cc1,17.8µM*,26.7µM*,-10.2%,-6.0%,-2.4%,?
Brc1ccc(NC(c2ccccc2)c2ccncc2)cc1 (centres undefined),56.2µM*,?,17.1%,?,70.8µM*,-8.7%
CS(=O)(=O)N(CC(=O)NCc1ccc2c(c1)OCO2)Cc1ccccc1,17.8µM*,8.44µM*,?,-26.3%[12.7 µM],-12.7%,-19.7%
CN1CCC(N(C)C(=O)/C=C/c2cn(-c3ccccc3)nc2-c2cccs2)CC1,?,-11.1%,-24.5%,-17.6%,-27.8%,?
Clc1ccc(-c2nc3n(n2)Cc2ccccc2-3)cc1,?,-10.1%,119.8%,?,4.7%,0.7%
COCCCNC(=O)C[C@H]1C[C@H](C(=O)N2CCCCC2)[C@@]2(CCc3ccccc3)c3[nH]c4cc(CCC(=O)N(C)C)ccc4c3CCN2C1=O,-18.1%,-10.1%,33.3%,/,/,/
O=C(CCCn1nnc2ccccc2c1=O)N[C@H](C(=O)O)c1ccccc1,-6.1%,-4.5%,71.4%,3.1%,-2.6%,9.8%
